# Mac1 fbg inh = inhibitors of CD11b/CD18 adhesion to fibrinogen, primary screen, K562 cells, luminescence | 93,000 compounds, 0.54% hits | inhibition, % at 10 µM | ATPlite luminescence; Mn2+ added to activate the integrin;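 active = primary inhibition of 50% or more at 10 µM, then 40% or more on retest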
# CYP2C19 activ = human CYP2C19 activators, primary screen, biochemical, luminescence. Cytochrome P450 2C19 (Homo sapiens), P33261. recombinant CYP2C19, luciferin-H EGE luminescence; hits give high values; 0 = fully inhibited enzyme, 1 = untreated enzyme. activation factor at 5 µM. 96,000 tested, under 10 active. AID 1025, 2008;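 active = activation factor of at least 2 at 5 µM in the primary screen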;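 note: 0 = wells with 2.5 mM tranylcypromine and 1 = vehicle-only wells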
# Target sequence (P33261 whole entry, looked up): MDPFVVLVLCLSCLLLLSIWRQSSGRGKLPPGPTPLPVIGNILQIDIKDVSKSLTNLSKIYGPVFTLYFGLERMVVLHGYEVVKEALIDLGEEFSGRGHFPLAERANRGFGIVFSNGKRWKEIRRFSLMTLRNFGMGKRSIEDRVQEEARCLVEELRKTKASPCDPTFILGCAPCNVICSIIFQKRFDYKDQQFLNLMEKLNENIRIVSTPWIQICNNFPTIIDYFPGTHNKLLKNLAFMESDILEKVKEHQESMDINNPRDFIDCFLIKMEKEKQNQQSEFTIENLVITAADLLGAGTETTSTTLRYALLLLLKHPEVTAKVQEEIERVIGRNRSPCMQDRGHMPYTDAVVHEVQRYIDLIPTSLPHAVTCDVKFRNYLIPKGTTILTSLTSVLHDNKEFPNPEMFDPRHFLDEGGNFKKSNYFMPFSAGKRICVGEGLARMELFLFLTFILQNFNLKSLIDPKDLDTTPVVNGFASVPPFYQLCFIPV
# CYP2C19 inhib = blockers of cytochrome P450 2C19 activity – biochemical, luminescence, ADME assay, primary screen | P33261 | CYP2C19 Supersomes, luciferin-H EGE luminescence, 30 min | inhibition, % at 5 µM | 96,000 compounds, 21% hits | AID 778, 2007;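 active = CYP2C19 inhibition above a set limit at 5 µM in the primary screen, cut at about 50% in these data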;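 note: plate controls were negative control wells for no effect and 2.5 mM tranylcypromine positive control for full effect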
# CYP2C9 activ = human CYP2C9 activators, primary screen, biochemical, luminescence; activation factor at 5 µM; recombinant CYP2C9, luciferin-H conversion; hits give high values; factor 1 = untreated enzyme, 0 = blocked; 96,000 compounds, 1.4% hits; Cytochrome P450 2C9 (Homo sapiens), P11712;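 active = activation factor of 2 or more for CYP2C9 at a 5 µM dose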;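 note: 0 = sulfaphenazole-blocked wells and 1 = vehicle-only wells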
# CYP2C9 inh = blockers of cytochrome P450 2C9 activity – biochemical, luminescence, ADME assay, primary screen. P11712. CYP2C9 Supersomes, luciferin-H conversion. inhibition, % at 5 µM. 96,000 compounds, 20% hits. AID 777, 2007;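 active = blocking of liver enzyme CYP2C9 beyond about 50% at 5 µM, limit read from the data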
# Mac1 fbg enh = enhancers of CD11b/CD18 adhesion to fibrinogen, primary screen, K562 cells, luminescence. Integrin beta-2 (Homo sapiens) + Integrin alpha-M (Homo sapiens), P05107+P11215. ATPlite luminescence. activation, % at 10 µM. 93,000 compounds, 0.07% hits. AID 1499, 2009;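 active = 10 µM primary screen giving 50% or more activity, confirmed by 40% or more on retest at that dose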
# The depositor's hits bear a star; x = no result given. Sampled rows, rich in hits. Any-hit rate of the full collection: about 28%.
SMILES,Mac1 fbg inh,CYP2C19 activ,CYP2C19 inhib,CYP2C9 activ,CYP2C9 inh,Mac1 fbg enh
Cc1nn(-c2ccccc2)c2sc(C(=O)OCc3nnc(-c4ccccc4)o3)cc12,-5,1,2,0.5,55*,1
NC(=O)COC(=O)c1ccc(Oc2ccccc2)cc1,-12,0.4,55*,0.6,44,-5
CCOC(=O)c1c(-c2ccc(OC)cc2)csc1NC(=O)CSc1ccccc1,10,0.8,19,0.5,49,0
CCCc1cc(=O)[nH]c(SCc2ccc(Cl)cc2)n1,-30,0.1,86*,0.3,72*,-2
Cc1ccc(NC(=O)CCNS(=O)(=O)c2ccc3c(c2)oc(=O)n3C)cc1,10,1,4,1,4,0
COc1ccc(S(=O)(=O)Nc2ccc(NC(C)=O)cc2)cc1OC,-30,0.1,95*,0.3,67*,15
COc1ccc(NC(=O)C(=O)N2N=C(C(C)C)CC2(O)C(F)(F)F)cc1 (stereo not drawn),x,1,-4,1.1,-6,x
Cc1nnc(SCC(=O)c2c(N)n(C)c(=O)n(C)c2=O)[nH]c1=O,-13,1.2,-16,1,-4,-5
Cc1ccccc1N1CCN(S(=O)(=O)c2ccc3oc(=O)ccc3c2)CC1,x,0.6,41,0.2,80*,x
CCOC(=O)c1cc2oc(C)cc2n1CC(=O)OC1CCCCC1,-5,0.7,26,0.7,27,10
CCN(CC)S(=O)(=O)c1cccc(C(=O)NC(Cc2c[nH]c3ccccc23)c2nnc3n2CCCCC3)c1 (stereo not drawn),x,0.9,6,0.8,18,x
Cc1ccc(-c2nnn(CC(=O)Nc3cccc4cccnc34)n2)o1,7,0.7,33,0.6,39,0
O=C(COC(=O)c1cccnc1Cl)c1ccc(Cl)cc1Cl,x,0.3,66*,2.5*,-149,x
CCCOc1ccc(C(CC(=O)O)NC(=O)c2ccc3c(c2)OCO3)cc1 (stereo not drawn),21,1,-1,0.9,13,0
CN1CCN(S(=O)(=O)c2cccc(C(=O)NC3CCCc4ccccc43)c2)CC1 (stereo not drawn),-7,1,1,0.9,5,0
CC(Sc1nc(-c2ccccc2)cc(C(F)(F)F)n1)C(=O)NCc1ccco1 (stereo not drawn),7,1,-2,1.6,-57,-1
CCn1c(SCC(=O)NC(C)c2ccccc2)nc2ccccc21 (stereo not drawn),8,0.5,54*,1.4,-36,-2
N#Cc1nc(COc2ccc(Cl)cc2Cl)oc1N1CCN(c2ccccc2)CC1,4,0.4,58*,0.6,42,5
COC(=O)c1ccc(CN2C(=O)NC3(CCCCC3C)C2=O)o1 (stereo not drawn),-6,0.9,9,1.1,-8,-4
CCCCCCN=CC1=C(O)C(C(=O)OC)C(C)(C)CC1=O (stereo not drawn),-37,0.5,47,0.6,42,-2
Cc1ccc(CNC(=O)c2ccccc2NC(=O)CSc2nnnn2C)cc1,1,0.9,6,0.9,6,-2
CCc1nc2c(cnn2-c2ccc(F)cc2)c(=O)n1-c1ccc(N2CCC(C)CC2)cc1,76*,0.5,50*,0.9,12,-4
Cc1ccc(O)c(C2=NOC(O)(C(F)(F)F)C2)c1 (stereo not drawn),11,0.3,68*,0.8,17,2
COc1ccc(S(=O)(=O)Cc2ccc(C(=O)N3CCN(Cc4ccccc4)CC3)o2)cc1,-9,0.7,32,0.1,87*,1
Cc1ccc(N(CC(=O)NCc2cccs2)S(=O)(=O)c2cccs2)cc1,-25,0,96*,0.3,74*,-2
SMILES,Mac1 fbg inh,CYP2C19 activ,CYP2C19 inhib,CYP2C9 activ,CYP2C9 inh,Mac1 fbg enh
CC1(C)Cc2c(sc3c4nnnn4c4nnnn4c23)CO1,-9,0.9,7,0.9,7,-1
CN(C(=O)CSc1nnc(-c2ccccc2)c(-c2ccccc2)n1)C1CCS(=O)(=O)C1 (stereo not drawn),14,x,x,x,x,3
c1ccc2c(-c3ccncc3)c[nH]c2c1,-14,0.1,85*,0.1,93*,-5
Cc1cc2ncn(CC(O)COC3CCCCC3)c2cc1C (stereo not drawn),0,0.4,64*,0.1,86*,-4
CC(C)C(=O)Nc1ccccc1C(=O)OCC(=O)c1ccc2c(c1)OCCO2,-1,x,x,x,x,18
COc1ccc(CCCc2nnc(SCC(=O)Nc3ncc(C)s3)o2)cc1,2,0.7,33,0.5,48,-4
COCc1cc(=O)n2[nH]c(C)nc2n1,-21,1,0,1.1,-10,-1
COc1ccc(NC(=O)CSc2nnc(-c3cccs3)n2-c2ccccc2)cc1,-5,1,-3,1.1,-8,-2
CCOc1cc(C(=S)N2CCC(O)CC2)ccc1OS(=O)(=O)c1ccc(Br)cc1,31,0.1,87*,0.3,68*,-4
COCCNC(=O)c1ccccc1-c1ccccc1C(=O)O,-8,1.1,-14,1.1,-10,-4
O=C(NCc1ccc2c(c1)OCO2)c1ccc(CSCc2ccccc2Cl)o1,52,x,x,x,x,5
O=S(=O)(c1ccc2ccccc2c1)N1CCCOC1,1,0.5,49,3.5*,-254,1
COc1ccc(C(=O)NCCc2nnc(SCC(=O)Nc3ccc(Br)cc3)n2C)cc1,-34,0.8,21,0.3,65*,1
CCC(CC)C(=O)c1c[nH]c(C(=O)NCCCn2ccnc2)c1,x,0.3,67*,0.1,92*,x
CCOC(=O)Cc1csc(SCC(=O)Nc2cccc(Cl)c2)n1,44,0.7,32,0.3,66*,-3
Cc1cccc(C(C)(C)C)c1OCCCCN1CCCC1,5,1,2,1.1,-5,-8
CCC(C)NC(=O)c1cnn2c1NC(c1ccc3c(c1)OCO3)CC2C(F)(F)F (stereo not drawn),-4,1,-1,1,2,-1
C=CCN1CC(c2nc3ccccc3n2Cc2cccc3ccccc23)CC1=O (stereo not drawn),x,0.7,35,0.4,60*,x
c1ccc(SCCc2ccncc2)cc1,x,0,95*,0.2,81*,x
Cc1c(C(=O)OCC2CCCO2)[nH]c2c1C(=O)CC(c1ccc(N(C)C)cc1)C2 (stereo not drawn),12,0.8,21,0.1,92*,-3
CCN(CC)S(=O)(=O)c1ccc2oc(C(=O)NC3CCCc4ccccc43)c(C)c2c1 (stereo not drawn),19,0.7,25,0.4,59*,0
CCOC(=O)c1cccc(Nc2ncnc3ccc(C)cc23)c1,-17,0.4,56*,0.5,50,-3
Cc1cc(C(F)(F)F)nc(SCC(=O)Nc2ccccc2)n1,5,0.1,91*,1.1,-14,-3
